Assay outcomes (PubChem BioAssay)
An excerpt weighted towards active compounds, which were near 8.7% of everything screened.
JMJD2A Tudor = JMJD2A Tudor domain (human) inhibition; AlphaScreen JMJD2A-Tudor / H3K4me3 peptide binding; Potency, µM (top dose mostly 114 µM), inactives show top-dose activity change, negative = inhibition, actives largely listed as inhibitors; 4.4% of 390,000 active; also: % is scaled to controls: 0 for no effect and ±100 for the full control effect; nearly all actives have a fitted effect of over 50% in size
Sfp PPTase inh = blocks B. subtilis Sfp PPTase activity | Biochemical Sfp PPTase activity, qHTS | Potency, µM, for the others: largest response in the series, negative = inhibition, actives largely listed as inhibitors | 3.5% of 310,000 active;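 also: the enzyme is Sfp with the accession as filed and its product quenches rhodamine fluorescence; 0% = enzyme reaction without inhibitor and -100% = no enzyme wells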
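With Hepes-Na pH 7.6 buffer containing 10 mM MgCl2, Sfp (15 nM) modified BHQ-2-YbbR (12.5 uM) using rhodamine-CoA (5 uM). Two reads 30 minutes apart at 525/598 nm yielded each well's rate.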
BAZ2B inh = inhibitors of human BAZ2B bromodomain | Potency, µM (titrated, usually from 114 µM), without a hit: at the top dose activity change, negative = inhibition, usual class: inhibitors | 4.4% of 360,000 active | AlphaScreen BAZ2B-H3K14Ac peptide displacement | Q9UIF8; also: % is scaled to controls: 0 for no effect and ±100 for the full control effect; nearly all actives have a fitted effect of over 60% in size
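Compounds, titrated to a top concentration of 110 uM, were incubated 30 min at room temperature with preformed BAZ2B/acetyl-K14 H3 peptide complex (50 nM each). Proximity signal was measured by AlphaScreen after 20 min with beads.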
G9a inh = inhibitors of human histone lysine methyltransferase G9a. Q96KQ7. AID 504332. Potency, µM (series often up to 102 µM), without a hit: top-dose activity, negative = inhibition, hits mostly inhibitors. G9a H3K9 monomethylation, AlphaScreen, 2 h. 8.8% of 350,000 active; also: % is scaled to controls: 0 for no effect and ±100 for the full control effect; nearly all actives have a fitted effect of over 75% in size
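AlphaScreen detection with an anti-monomethyl H3K9 antibody quantified product after a 2 h room-temperature reaction containing 500 nM biotinylated H3K9 peptide, 20 µM SAM and 20 nM enzyme, which had been preincubated 15 min with compound.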
HP1b chromo inh = HP1-beta chromodomain-methylated histone interaction inhibition; P83916; AID 540317; Potency, µM (highest dose often 114 µM), for inactives: at the top dose activity change, negative = inhibition, hits mostly inhibitors; AlphaScreen HP1-beta / biotin-H3K9me3 peptide binding; 0.56% of 390,000 active; also: nearly all actives have a fitted effect of over 70% in size
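HP1-beta protein (50 nM final) preincubated 30 min at room temperature with biotinylated H3(1-18)K9me3 peptide (50 nM) in PBS pH 7.4, 0.01% Tween-20, then compound added for 30 min. AlphaScreen streptavidin donor/nickel chelate acceptor beads (10 ug/mL final), 30 min dark, luminescence read.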
ALOX12 inh = blocks human arachidonate 12S-lipoxygenase; 1.1% of 580,000 active; purified 12hLO, xylenol orange hydroperoxide absorbance; Potency, µM (highest dose often 108 µM), inactives show at the top dose activity change, negative = inhibition, usual class: inhibitors; also: % is scaled to controls: 0 for no effect and ±100 for the full control effect
Target sequence (P18054 whole entry, looked up): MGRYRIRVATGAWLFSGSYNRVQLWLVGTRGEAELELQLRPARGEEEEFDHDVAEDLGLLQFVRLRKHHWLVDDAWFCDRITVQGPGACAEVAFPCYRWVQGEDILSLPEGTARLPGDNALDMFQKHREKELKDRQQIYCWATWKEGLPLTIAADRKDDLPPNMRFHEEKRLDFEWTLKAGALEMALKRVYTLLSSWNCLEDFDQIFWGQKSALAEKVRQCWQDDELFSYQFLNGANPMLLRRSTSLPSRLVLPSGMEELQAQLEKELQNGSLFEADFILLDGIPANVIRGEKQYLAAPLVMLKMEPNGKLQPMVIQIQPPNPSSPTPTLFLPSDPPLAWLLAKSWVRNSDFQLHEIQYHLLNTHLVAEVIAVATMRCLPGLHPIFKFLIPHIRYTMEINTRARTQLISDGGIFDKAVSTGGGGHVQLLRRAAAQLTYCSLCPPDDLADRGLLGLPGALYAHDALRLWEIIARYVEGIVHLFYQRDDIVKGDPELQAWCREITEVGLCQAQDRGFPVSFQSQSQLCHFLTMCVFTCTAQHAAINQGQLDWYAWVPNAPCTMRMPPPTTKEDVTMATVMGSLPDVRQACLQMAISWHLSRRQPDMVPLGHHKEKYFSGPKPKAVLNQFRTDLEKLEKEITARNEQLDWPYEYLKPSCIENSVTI
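Hydroperoxide product was detected by ferrous iron/xylenol orange as the 573 to 405 nm absorbance ratio. Arachidonic acid at 40 uM (final) was turned over for 30 min at room temperature by 150 nM human 12hLO, pH 7.0 Hepes buffer, after 15 min compound preincubation.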
Numbers without * were called inactive; ? = inconclusive; · = no result shown; ! = repeats disagree; [ ] = another dose, or the depositor's remark. Calls follow the shape of the dose curve; as a rule, active = well fitted curve in the direction sought with a large enough effect; inconclusive = small, poorly fitted or top-dose-only effect, or another doubt; inactive = no such curve, though single readings can be large; an effect the other way counts as inactive or inconclusive. Potency is read from the fitted curve at half-maximal effect.

SMILES	JMJD2A Tudor	Sfp PPTase inh	BAZ2B inh	G9a inh	HP1b chromo inh	ALOX12 inh
Cc1cnn(CCC(=O)N2CCC(C3CCN(S(C)(=O)=O)CC3)C2)c1 (stereo unspecified)	·	·	·	·	·	23%
C=CCn1c(SC)nc2c1c(=O)n(C)c(=O)n2C	·	·	·	·	·	12%
Cc1ccccc1NCCNc1ccccc1C	-30%	-10%	?	45µM*	-8%	11%
COc1ccccc1CN1CC(C(=O)NCCc2ccc(C)o2)CCC1=O (stereo unspecified)	-8%	?	-14%	?	38%	8%
COc1ccccc1-c1sc2ccccc2c1-c1ccc(OCCN2CCCCC2)cc1	35µM*	·	·	·	?	·
COc1cc(S(=O)(=O)NCCc2c(C)[nH]c3ccccc23)c(C)cc1C	28µM*	·	35µM*	?	?	0%
COc1ccccc1CNC(=O)COc1ccccc1OC	5%	8%	1%	-1%[59 µM]	25%	0%
CCc1noc(-c2nc(-c3ccc4c(c3)OCO4)no2)n1	·	·	·	·	·	-7%
Cc1ccc(S(=O)(=O)N(C)C)cc1NC(=O)[C@H](Cc1ccccc1)N1C(=O)c2ccccc2C1=O	-16%	-3%	-6%	19%	2%	-29%
CSc1ccc(S(=O)(=O)N2CCN(Cc3ccc4c(c3)OCO4)CC2)cc1	-11%	1%	-6%	79µM*	44%	251%
COc1ccc(C2=NOC3(CCN(Cc4ccc(F)cc4)C3)C2)cc1 (stereo unspecified)	·	·	·	·	·	-18%[176 µM]
S=C(Nc1cccc2ccccc12)N[C@H]1CO[C@H]2[C@@H]1OC[C@H]2OCc1ccccc1	·	·	·	·	·	63µM*
Nc1c(-c2ccccc2)nc2ncccn12	·	·	·	·	·	-2%
CCc1nnc(NC(=O)C2CCCCC2)s1	7%	32µM*	6%	?	22%	-1%
Cn1nc(C(F)(F)F)c(-c2ccccc2)c1NC(=O)c1nccnc1C(=O)O	?	-15%	79µM*	·	35%	4%
Cc1cc(C)cc(CCC(=O)N2CCN(c3ccc(C#N)cn3)CC2)c1	·	·	·	·	·	27%
CCCCSc1nc2c(c(=O)[nH]c(=O)n2C)n1CCCC	·	·	·	·	·	-19%
C=CCn1c(SCC(=O)c2ccc(NS(=O)(=O)c3ccccc3)cc2)nnc1-c1cccs1	32µM*	-19%	-8%	?	-1%	?
COc1ccccc1-n1c(CNC(=O)c2ccco2)n[nH]c1=S	?	-2%	-2%	25µM*	42%	-13%
CCCCN1CCC(N(C(=O)NCCc2ccccc2)C2CCOCC2)CC1	·	·	·	·	·	91%
CCCN1Cc2cccc(C(=O)Nc3ccccc3Br)c2C1=O	·	·	·	·	·	-11%
COCc1ccc2c(c1)c(OC(C)(C)C(=O)N1CCN(CCO)CC1)nn2Cc1ccccc1	·	·	·	·	·	-7%
O=C(NN1C(=O)/C(=C/c2cc([N+](=O)[O-])ccc2O)SC1=S)c1ccccc1O	·	·	5.6µM*	-18%[2.33 µM]	·	·
CCOC(=O)CSc1nnc(-c2ccco2)n1-c1ccccc1	-12%	35µM*	-5%	?	28%	20%
COc1cc(/C=C/C(C)=NNc2ccccc2)ccc1O	50µM*	·	·	·	?	?
COc1ccc(Cl)cc1NC(=S)NCCc1c[nH]c2ccccc12	50µM*	18%	40µM*	?	-23%	?
O=C(CCc1ccccc1)NCCC1CCN(C(=O)Nc2ccccc2F)CC1	·	·	·	·	·	58%
NS(=O)(=O)c1ccc(N/N=C/c2cccc(C(F)(F)F)c2)c([N+](=O)[O-])c1	·	·	·	·	·	1%
